Drawing on PubChem BioAssay AID504915 (The Scripps Research Institute Molecular Screening Center, 2011), this text covers activation for one compound.

The assay deals with 5-hydroxytryptamine receptor 5A (Homo sapiens) (UniProt P47898). Description: activation of human 5-HT5A receptor – cell-based, luminescence, confirmation (AID 504915).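 Further: 0% = cells with vehicle only and 100% = full reference agonist response.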 The note with it: HTR5A agonist cell assay, at 9.3 µM, active compounds read high.

Each structure is given as a SMILES string. Some of the results follow. A number with no mark means an inactive call. No stated cut-off is given here; in the data, active means activation above about 17%; inactive means the rest.

Sequence of 5-hydroxytryptamine receptor 5A (Homo sapiens) (P47898 whole entry, looked up): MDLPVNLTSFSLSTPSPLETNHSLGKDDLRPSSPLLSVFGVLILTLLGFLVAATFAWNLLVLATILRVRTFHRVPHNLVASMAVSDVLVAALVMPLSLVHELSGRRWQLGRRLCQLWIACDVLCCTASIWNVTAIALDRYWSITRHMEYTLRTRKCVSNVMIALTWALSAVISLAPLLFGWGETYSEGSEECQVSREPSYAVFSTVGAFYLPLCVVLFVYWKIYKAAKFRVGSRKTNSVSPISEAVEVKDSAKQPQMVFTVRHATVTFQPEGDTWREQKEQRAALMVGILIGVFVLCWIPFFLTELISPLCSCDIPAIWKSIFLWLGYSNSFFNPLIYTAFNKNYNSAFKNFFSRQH

In the case of `CCCCCCCCCCCCn1ccc(=N)cc1`, the activation is 0.13%.
